Laboratory results reported in PubChem BioAssay AID1117319 (Southern Research Institute, 2015).
“And” between values parts separate entries of the source, which are not always exact repeats. Equal entries are not always repeated. The campaign covered roughly 260,000 compounds. About 1,500 (0.58%) were called active. Roughly 5% stayed inconclusive and do not appear here.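 Rule for the calls: active = inhibition above a set limit at one or more doses, reproduced on every date tested; inconclusive = results disagree between test dates, or hit never tested in dose response; inactive = the rest.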 Not all results are given here. Results with a measured potency or affinity are listed apart.

These compounds were tested against Virion infectivity factor (Human immunodeficiency virus type 1 group M subtype B (isolate BH10)) + Virion infectivity factor (Human immunodeficiency virus type 1 group M subtype B (isolate BRU/LAI)) + Virion infectivity factor (Human immunodeficiency virus type 1 group M subtype B (isolate PCV12)) + Virion infectivity factor (Human immunodeficiency virus type 1 group M subtype B (isolate HXB2)) + DNA dC->dU-editing enzyme APOBEC-3G (Homo sapiens) (UniProt P69720+P69721+P69722+P69723+Q9HC16) (assay: HIV-1 Vif–A3G interaction blockers – biochemical, TR-FRET, GST-Vif 1-94, biotin-A3G peptide, dose response retest, primary screen (AID 1117319;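 note: Vif residues 1-94 fused to GST binding biotinylated APOBEC3G peptide 110-148; 0% = full assay without inhibitor and 100% = GST in place of GST-Vif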)). Details: TR-FRET GST-Vif / biotin-A3G peptide binding; active compounds read high.

inhibition, inactive:
Cc1cc(C(C)(C)C)oc1C(=O)N(CC(=O)NC1CCCC1)Cc1ccc(F)cc1 0.27%, CCOC(=O)C1(Cc2cccc(F)c2)CCN(Cc2ccon2)CC1 -4.55%, Cc1ccccc1C(=O)O/N=C1\CCS(=O)(=O)c2sccc21 1.21%, CCOc1ccc(S(=O)(=O)Nc2cc(OC)ccc2OC)cc1 6.81%, CCCCOc1ccc(S(=O)(=O)Nc2cc(OC)ccc2OC)cc1 1.88%, CCOc1ccc(/C=N/NC(=O)CN2CCCCCCC2)cc1 7.01%, COc1ccc(NC(=O)NNC(=O)c2ccc(Cl)cc2Cl)cc1OC 0.67%, O=C(O)c1ccc(NS(=O)(=O)c2ccc3c(c2)C2C=CCC2C(c2ccccc2F)N3)cc1 (stereo unspecified) -10%, Cc1c(Cl)cccc1NS(=O)(=O)c1ccccc1 -1.9%, COc1cccc(NS(=O)(=O)c2ccc3c(c2)NC(=O)CC(=O)N3)c1 -6.3%, O=C(O)c1cccc(S(=O)(=O)Nc2ccccc2Cl)c1 65.8%, CN(C)CCNC(=O)Cn1nc(C(F)F)cc1C1CC1 12.5%, O=C(Nc1nc2c(ccc3ccccc32)s1)c1cc([N+](=O)[O-])ccc1N1CCOCC1 -2.48%, CC(=O)Oc1ccccc1C(=O)N1CCN(S(=O)(=O)c2ccc3ccccc3c2)CC1 -7.33%, Cc1cc(C)n(CC(=O)NNC(=O)c2ccc(S(C)(=O)=O)cc2)n1 -6.9%, CC(=O)c1ccc(NC(=O)Cn2nc(C)cc2C)cc1 1.14%, Cc1nc(C)n(CC(O)COc2ccc(C(=O)c3ccccc3)cc2)n1 (stereo unspecified) 11.5%, CCCc1cc(=O)oc2c(CN3CCCC3)c(O)c(Cl)cc12 8.61%, CCCc1cc(=O)oc2c(CN3CCCC3)c(O)ccc12 -2.7%, Cc1cc2oc(=O)cc(CN3CCCCC3)c2cc1O -5.08%, CCc1cc(=O)oc2cc(C)c(CN3CCCC(C)C3)c(O)c12 (stereo unspecified) 11.2% and 11.8%, Fc1ccc2nc(Nc3ccccc3)sc2c1 -8.41%, CCCCNC(=O)CN1CCN(Cc2ccc3cc(OC)ccc3c2)CC1 -10.8%, CSc1nc(NCc2ccco2)c2c3c(sc2n1)CN(C)CC3 21.2%, CCN1CCc2c(sc3c2c(NCc2ccco2)nc2nnnn23)C1 11.3%, Cc1ccc(OCC(=O)N/N=C2/SCC(=O)N2Cc2ccco2)cc1 11.4%, Cc1ccc(-c2nnc(SCC(=O)NNC(=O)COc3cccc(C)c3)n2C)cc1 -3.33%, C=CCn1c(C)cc(C(=O)CSc2nc3ccccc3c(=O)[nH]2)c1C 11.7%, COCCn1c(C)cc(C(=O)CSc2nc3ccccc3c(=O)[nH]2)c1C 25.5%, COc1ccccc1C1CCN(Cc2ccc(Cl)c(Cl)c2)CC1 -7.3%, CC(C)(C)C(=O)Cn1c[n+](N)cn1 2.71%, Cc1c(Br)c(=O)oc2c(Br)c(O)ccc12 -6.73%, Cc1c(Br)c(=O)oc2c(C)c(O)ccc12 -26.6%, Cc1cc(SCC(=O)N/N=C/c2ccc(O)cc2O)c(C)cc1Br 31.7%, Cc1cc(SCC(=O)N/N=C/c2ccc(O)c(O)c2)c(C)cc1Br 7.89%, COc1ccc(CN2C(=O)c3cccnc3C2=O)cc1S(=O)(=O)N1CCCCC1C (stereo unspecified) 1.43%, CCOC(=O)C1=C(C)C(c2ccccc2OC)NC(=O)N1 (stereo unspecified) 25.5%, O=C(c1ccccc1)c1ccc(Oc2ncccn2)cc1 -0.66%, N#CCc1ccc(Oc2ncccn2)cc1 2.04%, O=C(COC(=O)c1ccccc1Nc1ccc(SC(F)F)cc1)NC1CC1 -3.33%, CCCCOc1ccc(C(=O)NCC(=O)OCCCOC(=O)CNC(=O)c2ccc(OCCCC)cc2)cc1 -9.89%, CCCCCOc1ccc(C(=O)NCC(=O)NCC(=O)OCC)cc1 21.7%, COc1ccccc1N1CCN(C(=O)c2cc3n(n2)C(C(F)(F)F)CC(c2ccco2)N3)CC1 (stereo unspecified) 3.76%, O=C(O)c1cc2n(n1)C(C(F)(F)F)CC(c1ccco1)N2 (stereo unspecified) 23.7%, NC(=O)c1cc2n(n1)C(C(F)(F)F)CC(c1ccco1)N2 (stereo unspecified) 28%, NC(=O)C1CCN(C(=O)c2cc3n(n2)C(C(F)(F)F)CC(c2ccco2)N3)CC1 (stereo unspecified) 21.3%, O=C(c1cc(-n2cnnc2)ccc1Cl)N1CCN(c2nc(-c3ccccc3)cs2)CC1 -0.17%, O=C(NC12CC3CC(CC(C3)C1)C2)N(Cc1ccccc1)Cc1ccncc1 -2.12%, Cc1cc(C)n2nc(SCCCC(=O)c3ccccc3)nc2n1 -0.54%, COc1ccccc1NC(=S)NNC(=O)c1cc(C)n(C)n1 5.87%, COc1ccc2[nH]c(C)c(CCNC(=S)Nc3ccccc3C)c2c1 -0.27%, O=c1oc2cc(O)ccc2c2oc3cc(O)ccc3c12 21.4%, O=c1oc2cc(O)c(Cl)cc2c2ccccc12 -238%, O=c1oc2ccccc2c2oc3cc(O)c(O)cc3c12 24.2%, O=c1oc2cc(O)ccc2c2ccccc12 -45.8%, COc1cccc(NC(=O)CN(C)C(=O)c2cc(-c3cccc(Br)c3)nc3ccccc23)c1 4.76%, CCOC(=O)c1nc(NCc2cccc(OC)c2)c2ccccc2n1 -2.69%, O=C(COC(=O)c1cc(=O)[nH]c2ccccc12)NC1CCCC1 8.34%, CCOC(=O)c1cnc2c(C(=O)OCC)cnn2c1N 4.51%, CCOC(=O)c1cnc2c(C#N)cnn2c1N -5.32%, CCSc1nc(-c2ccccc2)c(-c2ccccc2)n1CC(O)CO (stereo unspecified) -5.14%, CCc1ccc[n+](-c2[nH]c(=O)sc2/C=N/NC([S-])=Nc2ccccc2)c1 30%, Cc1ccc[n+](-c2[nH]c(=O)sc2/C=N/N=C(\[O-])CCn2c3ccccc3c3ccccc32)c1 -0.87%, O=C(Nc1ccc(F)cc1Cl)c1ccc2c(=O)n3c(nc2c1)CCC3 2.76%, O=C(CSc1ccc2c(c1)OCCO2)N1CCN(c2ccccc2O)CC1 14.3%, Nc1cc(Cl)ccc1Oc1ccccc1 -0.78%, Nc1cc(Cl)ccc1Oc1ccc(Cl)cc1 14.4%, CC(=O)Nc1ccc(S(=O)(=O)NCCC(=O)N2CCC(Cc3ccccc3)CC2)cc1 -8.11%, CCC(=O)N(CCC1(C(C)C)CCOC(C)(C)C1)Cc1ccco1 (stereo unspecified) 1.68%, O=C(CC1C(=O)NCCN1Cc1ccccc1)NCCN1CCCCC1=O (stereo unspecified) 4.62%, CC(C)(C)CN1CCNC(=O)C1CC(=O)NCCN1CCCc2ccccc21 (stereo unspecified) 20.1%, Cc1ccccc1NC(=O)c1cnn(-c2ccccc2)c1C -7.17%, NC(=S)NCc1cccnc1 -0.39%, CCn1cc(S(=O)(=O)CC(=O)NC2CCCCC2)c2ccccc21 -2.6%, CCOC(=O)N1CCN(S(=O)(=O)c2ccc(C)c(C(=O)NC3CCCCC3)c2)CC1 5.81%, CCNc1ccccc(-c2ccc3ccccc3n2)c1=O 14.5%, c1ccc2nc(-c3ccc4c(c3)OCO4)ccc2c1 5.74%, COc1ccc(NC(=O)c2cc(S(=O)(=O)N3CCCCC3)ccc2N2CCCCC2)cn1 5.2% and 0.78%, O=C(c1ccco1)N(c1ccccn1)c1ccccn1 3.18%, O=C(N/N=C/C=C/c1ccccc1)c1ccncc1 -6.12%, O=C(/C=C/c1ccco1)Nc1ccccn1 1.75%, Cn1c(=O)c2c(ncn2CC(=O)N/N=C/C=C/c2ccccc2)n(C)c1=O 7.57%, Cn1c(=O)c2c(ncn2CC(=O)N/N=C/C=C/c2ccccc2[N+](=O)[O-])n(C)c1=O 10.3%, O=C(/C=C/c1ccco1)Nc1cccnc1 1%, O=C(C=Cc1ccco1)c1ccco1 3.42%, COc1ccccc1/C=C/C=N/NC(=O)c1ccncc1 -1.29%, OC(CNCCNc1ncccc1C(F)(F)F)Cn1ccc2ccccc21 (stereo unspecified) 4.3%, O=C(CNS(=O)(=O)c1ccc(Br)cc1)N1CCN(c2ccc(F)cc2)CC1 -8.26%, O=C(O)CNC(=O)CCn1nnc2ccccc2c1=O -2.36%, CCOc1cccc2sc(NC(=O)c3ccc(Br)s3)nc12 -37.3%, Cc1ccc(NC(=O)CCC(=O)N/N=C/c2cccs2)cc1C -6.77%, Cc1cc(C)n2c(SCCC(C)C)nnc2n1 10.9%, CCOC(=O)Oc1ccc2c(=O)c(Oc3cccc(C)c3)coc2c1 0.27%, CC(=O)N1CCSc2ccc(S(=O)(=O)NCCc3ccc(C)cc3)cc21 2.49%, Cc1ccc(SCc2c(C(=O)N/N=C/c3ccc(C)o3)nnn2-c2nonc2N)cc1 -4.93%, N#Cc1ccc(OCc2cccc(S(=O)(=O)N3CCOCC3)c2)cc1 0.78%, c1ccc(-c2nnc(-c3ccco3)o2)cc1 -6.32%, O=C(N/N=C/C=C/c1ccccc1)c1cccnc1 -6.59%, CC(/C=C/c1ccco1)=N/NC(=O)c1ccc(C)nc1 1.76%, CC(/C=C/c1ccco1)=N\NC(=O)c1cccc(Cl)c1 -1.59%, CC(/C=N/NC(=O)c1cccnc1)=C\c1ccco1 28.6%
